This is an account of results in PubChem BioAssay AID492956 (The Scripps Research Institute Molecular Screening Center, 2010).

Where “and” joins values, the source holds several entries; their conditions need not be identical. Identical values can stand only once. Out of some 340,000 compounds screened, about 3,300 (0.97%) were called active.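 How the source made its calls: active means inhibition above the mean over all tested compounds plus 3 SD (cut at about 30% in these data); inactive means the rest.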 Only a selection was taken, and actives are over-represented in it overall.

The assay deals with Platelet-activating factor acetylhydrolase 2, cytoplasmic (Homo sapiens) (UniProt Q99487). Put plainly: inhibition of cytoplasmic PAF acetylhydrolase 2 – biochemical, fluorescence polarization, human, primary screen (AID 492956).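 Further: inhibitors block probe labeling of enzyme so polarization drops; 0% = enzyme with DMSO and 100% = wells lacking PAFAH2 protein.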 The settings on record: recombinant PAFAH2, FP-rhodamine activity probe, at 3.39 µM, hits give high values. (In general: In fluorescence polarisation assays a small probe gives low polarisation when free and higher when bound to something large.)
For `O=C(NCCC(=O)N1O[C@@H]2C=C[C@H]1C2)OCC1c2ccccc2-c2ccccc21`, the inhibition was 2.94% (inactive).
Then `O=C(O)Cc1csc(-c2cccc(Oc3ccccc3)c2)n1`, with 3.06% (inactive) and 0.17% (inactive); and `O=C(NCc1ccc(F)cc1)C(c1ccccc1)N(C(=O)c1csnn1)C1CC1` (centres undefined), with 2.95% (inactive).
Then `O=C(NCc1ccco1)/C(=C/c1cccc([N+](=O)[O-])c1)NC(=O)c1ccco1`, with -0.82% (inactive).
Next, `CCOC(=O)c1c(C)[nH]c2c1-c1ccccc1C(=O)C2=O`: 53.9% (active); `N#Cc1ccccc1Sc1ccccc1C(=O)OCC(=O)NC1CCCCC1`: 31% (active); `COc1cc(CCC(=O)OCC(=O)Nc2cccc(S(N)(=O)=O)c2)cc(OC)c1OC`: 8.16% (inactive).
For the compound `O=C(NCc1cccnc1)c1cccnc1Sc1ccc(Cl)cc1`, the inhibition is 2.4% (inactive).
Then `COc1ccc(CNC(=O)[C@@H]2CC=C[C@@H]3CCN(C4CC4)C(=O)[C@@H]32)cc1`, with -6.96% (inactive).
Then `CCc1c(SCCC(=O)O)nc2ccccc2c1C`, with 33% (active); and `CCC(C)NC(=O)C1c2ccccc2Oc2ccccc21` (centres undefined), with -4.35% (inactive); and `CCN(CC)S(=O)(=O)c1ccc(N2CCN(C)CC2)c(NC(=O)Nc2ccccc2F)c1`, with -13.1% (inactive).
In the case of `O=C(O)CCSc1nnc(-c2ccccc2)n1-c1ccccc1`, the inhibition is -1.18% (inactive).
Next, `CC(C)NC(=O)NC(=O)COC(=O)c1ccc(NC(=O)CC#N)cc1`: 14.3% (inactive); `CC(=O)N(C1=C(Cl)C(=O)c2ccccc2C1=O)c1ccc(C(=O)O)cc1`: 10.5% (inactive).
Regarding `O=C(COC(=O)c1ccncc1)Nc1ccc2c(c1)OCO2`, the inhibition was 1.78% (inactive).
Then `COCc1c(C(=O)OCC(=O)Nc2ccc(OC(F)F)cc2)oc2ccccc12`, with 30.5% (active).
Next, `COCCN(CCOC)c1nc(N)c2c(N)nc3c(c2c1C#N)CC(=O)N3Cc1ccc(Cl)cc1`: 5.58% (inactive); `COc1ccc(C(C)C)cc1S(=O)(=O)Nc1ncn[nH]1`: -3.51% (inactive); `Nn1c(SCC(=O)NC2CCCC2)nnc1-c1ccccc1F`: 3.8% (inactive).
Next, `Cc1ccc(NC(=O)CN(C)S(=O)(=O)c2cnc[nH]2)cc1C`: 4.95% (inactive); `O=C(COc1ccc(S(=O)(=O)N2CCCCC2)cc1)NCc1ccccn1`: 9.09% (inactive); `Cc1cc(C(=O)OCC(=O)Nc2ccc(F)c(F)c2)c(C)o1`: 81.8% (active).
Turning to `NC(=O)Nc1ccc(C(=O)OCC(=O)NC2CCCc3ccccc32)cc1` (centres undefined), the inhibition is 71.5% (active).
Then `O=C(Cc1ccc(S(=O)(=O)N2CCOCC2)s1)NCCC(c1ccccc1)c1ccccc1`, with 3.55% (inactive).
Consider `COc1nc(N=C(N)N)nc2c(C)cccc12`, for which the inhibition was 6.78% (inactive).
Next, `Cc1cc(=O)n(C)c(=O)n1CCCNc1ccccc1`: -0.72% (inactive); `CCCN(CC(=O)Nc1ccccc1C)C(=O)c1ccc2[nH]c3c(c2c1)CC(C)CC3` (centres undefined): 8.67% (inactive); `COc1ccccc1Nc1nc(N)nc(CSC(=S)N2CCOCC2)n1`: 30.8% (active).
Consider `COc1ccc(C(=O)COC(=O)c2nn(C)c(=O)c3ccccc23)c(OC)c1`, for which the inhibition was 1.19% (inactive).
Then `CCN(C(=O)CSc1nnnn1-c1ccc(OC)cc1)C1CCS(=O)(=O)C1` (centres undefined), with 4.1% (inactive).
Then `N=C1C(c2nc3ccccc3s2)=C(O)CN1NC(=O)c1ccc([N+](=O)[O-])cc1`, with 8.9% (inactive); and `Cc1cc(N)n(-c2ccc(S(=O)(=O)N3CCCC3)cc2[N+](=O)[O-])n1`, with 3.65% (inactive).
As for `COc1ccc(Nc2nc(N)nc(CSC(=S)N3CCC(C)CC3)n2)cc1`, the inhibition is 5.5% (inactive).
Next, `CCCC1OC23CCCCC2C(C#N)(C#N)C1(C#N)C(=N)O3` (centres undefined): 35.4% (active).
Then `Cc1ccc(NC(=O)COC(=O)CNC(=O)c2ccc(Cl)cc2Cl)cc1S(=O)(=O)N1CCOCC1`, with -3.69% (inactive); and `COc1ccc(CCNC(=O)COC(=O)C2CCCCC2)cc1`, with 7.99% (inactive).
As to `Cc1ccc(S(=O)(=O)N2CCN(CC(=O)N/N=C/c3cc([N+](=O)[O-])ccc3Cl)CC2)cc1`, the inhibition is -3.59% (inactive).
For the compound `O=C(NC1CCCC1)C1CC(=O)N(c2ccc(F)cc2)C1` (centres undefined), the inhibition is 5.88% (inactive).
Then `CC(=O)Oc1ccc(-c2nc3c(C)cccc3c(=O)o2)cc1`, with 40.7% (active); and `CC(=O)Nc1ccccc1OC(=O)N1CCOCC1`, with 7.14% (inactive).
Next, `COc1ccc(CCn2ccc(O)c(Cc3ccc(Cl)cc3Cl)c2=O)cc1OC`: -2.38% (inactive).
Next, `O=c1ccc2cc(S(=O)(=O)N3CCN(c4ccccc4)CC3)ccc2o1`: -3.62% (inactive); `Cc1ccc(-n2nc(N)c3c(=O)oc(N(C)C)nc32)cc1`: 55.9% (active); `O=C(Nc1ccc(Br)cc1)c1cccc(NC(=O)C2C3CC4OC(=O)C2C4C3)c1` (centres undefined): -8.44% (inactive).
Consider `FC(F)(F)c1nc(-c2ccccc2)ncc1-c1nnnn1-c1ccccc1`, for which the inhibition is 10.3% (inactive).
Next, `Cc1ccc2nc(COc3ccc(N(C)S(=O)(=O)c4ccccc4)cc3)cc(=O)n2c1`: 8.78% (inactive); `Cc1csc(NC(=O)CSc2ccc(-c3ccc(F)cc3)nn2)n1`: 1.11% (inactive).
Consider `O=C(COC(=O)CNS(=O)(=O)c1ccccc1)NC12CC3CC(CC(C3)C1)C2`, for which the inhibition is 1.43% (inactive).
On to `CCc1cccc(C)c1NC(=O)COC(=O)CNC(=O)c1cccs1`, for which the inhibition is 5.02% (inactive).
Regarding `Cc1cccc(C2C3=C(CCCC3=O)N=C3c4ccccc4C(=O)C32)c1` (centres undefined), the inhibition was 9.45% (inactive).
Then `OCC[C@H]1C[C@H](O)[C@@H](O)[C@]2(Cc3ccccc3CO2)O1`, with 8.82% (inactive).
Next, `c1ccc(CSc2nnc(-c3ccco3)c(-c3ccco3)n2)cc1`: 57% (active); `COC(=O)c1ccc(CN2CCC(CO)(Cc3ccc(OC)cc3)CC2)cc1`: -1.13% (inactive).
Regarding `O=C(COC(=O)Cc1ccc([N+](=O)[O-])cc1)NC1CCCCCC1`, the inhibition was 2.56% (inactive).
Then `O=C(Nc1ccc(C2CC2(Cl)Cl)cc1)c1cccc([N+](=O)[O-])c1` (centres undefined), with -4.09% (inactive); and `Cc1ccc(NC(=O)Cc2nc(COC(=O)C(C)NS(=O)(=O)c3ccc(C)cc3)cs2)cc1` (centres undefined), with 67.5% (active).
Then `CCCCn1c(N)c(N(Cc2ccccc2OC)C(=O)COc2cc(C)ccc2Cl)c(=O)[nH]c1=O`, with -1.09% (inactive); and `COC(=O)C1=C(C)NC(=S)NC1c1ccc(OCC(=O)N2CC(C)OC(C)C2)c(OC)c1` (centres undefined), with -0.58% (inactive).

For orientation: inhibition means the relative decrease from the control value, in per cent.
